# HCMV inh = inhibitors of human cytomegalovirus. HFF cells, HCMV-luciferase reporter, 72 h; hits give low values. activity change, negative = inhibition, % at 57.5 µM. hit rate 4.5% among 410,000. AID 1259415; in the data active = activity change below about -60%; inconclusive = no clear call, values can overlap the other calls; inactive = above about -39%; also: % is scaled to controls: 0 for no effect and ±100 for the full control effect
#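 Screen run at 2 compound doses on HFFs infected with reporter HCMV, MOI 1 PFU/cell. Luciferase activity from cell lysates at 72 h post infection gave inhibition relative to buffer-only and Salinomycin wells.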
# FMDV inh = foot and mouth disease virus antiviral activity; FMDV antiviral cell-based qHTS; Potency, µM (titrated, usually from 57.9 µM), without a hit: at the top dose activity change, negative = inhibition, actives largely listed as inhibitors; hit rate 1.2% among 410,000; calls by dose curve; tested in HEK293T cells; also: read-out not given here; potency is read from the fitted curve at half-maximal effect; % is scaled to controls: 0 for no effect and ±100 for the full control effect; nearly all actives have a fitted effect of over 45% in size
# SARS PLpro yeast = inhibitors of SARS-CoV papain-like protease in yeast; S. cerevisiae expressing SARS-CoV PLpro, growth rescue; hit rate 0.19% among 330,000; Potency, µM (top dose mostly 32.9 µM), inactives show at the highest dose activity, positive = growth rescue, hits mostly activators; calls by dose curve; also: potency is read from the fitted curve at half-maximal effect; 0% is about no effect; nearly all actives have a fitted effect of over 55% in size
# Marburg entry inh = Marburg virus entry inhibition. hit rate 1.8% among 300,000. AID 540276. Marburg virus pseudotyped entry inhibition, cell reporter. Potency, µM (top dose mostly 37.8 µM), for inactives: at the highest dose activity change, negative = inhibition, usual class: inhibitors; calls by dose curve; tested in HEK293 cells; also: potency is read from the fitted curve at half-maximal effect; % is scaled to controls: 0 for no effect and ±100 for the full control effect
# Lassa entry inh = Lassa virus entry inhibition | Lassa virus pseudotype entry inhibition, cell reporter | Potency, µM (top dose mostly 37.9 µM), for the others: at the highest dose activity change, negative = inhibition, actives largely listed as inhibitors | hit rate 1.2% among 300,000; calls by dose curve; tested in HEK293 cells; also: potency is read from the fitted curve at half-maximal effect; % is scaled to controls: 0 for no effect and ±100 for the full control effect; nearly all actives have a fitted effect of over 50% in size
# HCV inhibitor = blocks hepatitis C virus; Huh7.5.1 HCVcc-Cre infection, luciferase reporter, 44 h; Potency, µM (highest dose often 41.8 µM), inactives show at the top dose activity change, negative = inhibition, actives largely listed as inhibitors; hit rate 3.4% among 340,000; active = well fitted inhibition curve with a large enough effect; inconclusive = small, poorly fitted or top-dose-only effect, or another doubt; inactive = no such curve, though single readings can be large or run the other way; also: potency is read from the fitted curve at half-maximal effect; % is scaled to controls: 0 for no effect and ±100 for the full control effect
#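 Antiviral activity was scored by luciferase reporter output from cells infected with HCVcc-Cre (~0.5 moi) in presence of compound, 44 h infection period, cells seeded 1,000/well 4 h prior.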
# The depositor's hits bear a star; u = inconclusive; x = no result shown; ! = not active in a repeat; [ ] = dose if it differs, or a comment. Compounds with a hit are over-represented: about 8% of the library has one in this group of screens.
SMILES,HCMV inh,FMDV inh,SARS PLpro yeast,Marburg entry inh,Lassa entry inh,HCV inhibitor
CCc1cccc(NS(=O)(=O)c2ccc3c(c2)N(CC(=O)OC)C(=O)CS3)c1,-38,7%,x,x,11%[46.1 µM],x
O=[N+]([O-])c1ccc(N/N=C2\CC3CC=CC23)c([N+](=O)[O-])c1 (stereo not given),27,u,3%,0%[46.1 µM],-16%,11µM*
O=C1C=C(c2ccc3c(c2)OCO3)C[C@@H](c2ccc3c(c2)OCO3)C1,2,1%,3%,x,x,u
CCCOC(=O)c1ccc(NC(=O)CSC2=Nc3ccccc3C3CC=NN23)cc1 (stereo not given),54,-8%,-6%,-3%,2%,3%
Cc1ccc(-c2nnc(NCCCO)c3ccccc23)cc1,29,-16%,-2%,x,x,u
O=C(CN1C(=O)c2ccccc2S1(=O)=O)c1cccc(Br)c1,-32,10µM*,1%,u,1.3µM*,-3%
CC1(C)Cc2ccccc2C(/C(C#N)=N/O)=N1,12,13%,0%,x,x,2%
COc1ccc(CCNC(=O)CCCCC(=O)NCCc2ccc(OC)cc2)cc1,-17,2%,0%,x,x,8%
Cc1nc(-c2ccc([N+](=O)[O-])cc2)nc2[nH]ccc(=O)c12,-3,57%,-2%,x,x,8%
Cc1ccccc1CNC(=O)c1ccc(-n2c(C)cc3c2CCCC3)cc1,-35,1%,x,x,u,x
COc1ccc2[nH]cc(CCNC(=O)C3CCCCC3)c2c1,-33,15%,0%,-23%[46.1 µM],u,-7%
CCOC(=O)Nc1ccc2c(c1)C(=NNC(N)=S)c1ccccc1-2,u,u,x,13µM*,u,u
CC(C)NC(=O)Nc1ccc2c(c1)C(=O)N([C@H](C)CO)C[C@H](C)[C@@H](CN(C)C(=O)NC(C)C)O2,4,0%,x,x,x,23%[8.37 µM]
COC(=O)c1cccc(NC(=O)c2ccc(S(=O)(=O)N(C)c3ccccc3OC)cc2)c1,29,35µM*,x,x,x,x
CCOC(=O)c1c2c(n(C3CCCCC3)c1CN(C)C)CC(Br)=C(OC)C2,x,x,x,10µM*,x,x
Cc1cccc(-c2cnc(C(O)c3ccc(F)c(C)c3)[nH]2)c1 (stereo not given),59,42%,x,x,x,x
CCCNC(=O)c1nnsc1S(=O)(=O)c1ccc(Cl)cc1,-99*,32µM*,-33%,u,2.8µM*,6.3µM*
Cc1ccc(S(=O)(=O)CCN2C=CC(C(F)(F)F)=NCC2)cc1,-6,35%,1%,u,-5%,7%
CN(CC(=O)Nc1cc(S(=O)(=O)N2CCCCCC2)ccc1Cl)Cc1ccc2c(c1)OCO2,-1,-26%,0%,x,x,u
CCOc1ccc2[nH]c(=O)c(CN(CC3COCCO3)C(=O)c3ccc(C)cc3)cc2c1 (stereo not given),-31,-9%,0%,x,x,13%
O=C1NC(Cc2ccc(O)cc2)c2nc3cc(F)c(F)cc3c(=O)n2-c2cc3ccccc3cc21 (stereo not given),-19,u,x,x,x,x
COc1cc(/C=N/NC(=O)Nc2ccccc2)ccc1OC(C)=O,45,30%,25%,u,-17%,10%
Oc1cccc2ccc(Nc3ccccn3)nc12,-103*,0%,-22%,u,23µM*,1.1µM*
O=C(CSc1nc(-c2ccco2)cc(C(F)(F)F)n1)NC1CCCC1,-68*,-28%,3%,x,x,u
CS(=O)(=O)N(CC(=O)N1CCCC1)c1ccc(Cl)cc1Cl,-28,-6%,-1%,24%,1%,2.8µM*
SMILES,HCMV inh,FMDV inh,SARS PLpro yeast,Marburg entry inh,Lassa entry inh,HCV inhibitor
C=CCOc1ccc(CNc2ccc3[nH]c(=O)[nH]c3c2)cc1OC,11,-4%,0%,17%[46.1 µM],u,-14%
Cc1cc(C)c(CN2CCN(C(=O)Cn3cnc4c(NCc5ccccc5)ncnc43)CC2)c(C)c1,-31,8.9µM*,1%,x,x,u
COc1cc(NC(=O)CCc2nc3cccnc3n2Cc2cccs2)cc(OC)c1OC,50,u,x,u,-4%[46.1 µM],x
COc1ccc(OCCOC(=O)c2cc(S(=O)(=O)N3CCOCC3)c(Cl)cc2Cl)cc1,-12,40µM*,-11%,-22%,7%,u
CCN(Cc1ccncc1)Cc1ccc2c(c1)CN(C(=O)c1ccccc1-n1cccn1)CCO2,x,-10%,x,x,x,x
Cc1ccccc1NC(=O)c1ccccc1NC(=O)Cc1cccc2ccccc12,-2,-2%,-1%,0%,1%,17%
COc1ccc(C2c3c(ncn(CCN4CCOCC4)c3=N)Oc3ccc4ccccc4c32)cc1OC (stereo not given),-11,u,-7%,10µM*,u,u
CCC(Sc1nc(C)cc(C)n1)C(=O)NC1=NN=C(c2ccc(C)cc2)CS1 (stereo not given),-106*,-14%,-10%,u,u,u
COc1ccccc1-c1ccc(C(=O)N(C)CC2COCCO2)c(N2CCN(c3ccccc3F)CC2)n1 (stereo not given),x,-12%,x,x,x,x
CCN(Cc1ccccc1)C(=O)c1ccc(Cl)cc1[N+](=O)[O-],-13,9%,2%,3%[46.1 µM],-1%[46.1 µM],8%
COc1cccc(-c2nc(N3CC(C)CC(C)C3)c3ccccc3n2)c1O (stereo not given),62,u,6%,u,u,14µM*
COCCNC(=O)c1cc2c(c(-c3cccc(-c4cc5ccccc5o4)c3)n1)[C@H](CCO)N(S(=O)C(C)(C)C)C2 (stereo not given in full),-12,-15%,x,x,x,x
COc1ccc(NC(=O)CCn2c(=S)[nH]c3ccccc3c2=O)cc1,-61*,-6%,u,u,-22%[46.1 µM],-9%
O=C1COc2ccc(C(=O)CCl)cc2N1,-10,25µM*,16%,u,-18%[46.1 µM],u
CC1(C)COC(/C=C/c2ccc([N+](=O)[O-])cc2)=N1,-101*,0%,-41%,u,u,u
COc1cccc(C(=O)NCC2Cc3cccc(-c4cccnc4)c3O2)c1 (stereo not given),x,23%,x,x,x,x
CCOC(=O)c1cc(S(=O)(=O)N2CCN(c3ccc(OC)cc3)CC2)[nH]n1,-112*,32%,x,x,24%[46.1 µM],x
COc1ccccc1OC1=NS(=O)(=O)c2ccccc21,34,40µM*,-1%,6%,11%,22%
COc1ccc(C)cc1NC(=O)c1sc2ncnc(N3CCN(c4ccccn4)CC3)c2c1C,-12,-24%,0%,6%[46.1 µM],x,1.4µM*
C/C=C/C(=O)OCC(=O)Nc1ccc(SC(F)F)cc1,-76*,9%,-8%,-7%[46.1 µM],-36%,15%
CCc1cccc(C)c1NC(=O)CSc1nc2ccccc2nc1N1CCOCC1,12,u,x,u,u,x
Clc1ccccc1CN1CCN(c2ccccc2)CC1,8,0%,13%,-22%,8%,-9%
O=c1c2ccccc2oc2ccc(C#CC3(O)CCCCC3)cc12,-35,32µM*,x,x,x,u
CCOC(=O)c1ccoc1CN1CCN(S(=O)(=O)c2ccc(C)c(C)c2)CC1,-63*,-23%,-10%,-23%,-26%,u
Cc1ccc(-c2onc(C)c2C)cc1S(=O)(=O)Nc1ccc(Cl)cn1,103,61%,x,x,14%[46.1 µM],x
Cn1cc(C(=O)c2ccc(Cl)cc2Cl)cc1C(=O)N/N=C(\N)COc1ccc(F)cc1,-4,u,23%,u,u,10µM*
O=[N+]([O-])c1ccc(N2CCN(c3ccc([N+](=O)[O-])cc3CO)CC2)c(CO)c1,-66*,u,1%,-21%[46.1 µM],-15%[46.1 µM],3.2µM*

# From PubChem BioAssay
